High-throughput results deposited in PubChem by National Center for Advancing Translational Sciences (NCATS).
MARV entry inh: blocks Marburg virus binding or cell entry; Potency, µM (doses to about 49.2 µM), usual class: inhibitors; AID 720532; Marburg virus pseudotype entry/binding inhibition, cell-based; actives 6.5% (n = 18,000)
Lassa entry: inhibitors of Lassa virus binding or entry into cells | actives 4.1% (n = 18,000) | Potency, µM (highest dose often 49.2 µM), hits mostly inhibitors | Lassa virus pseudotyped entry inhibition, cell-based qHTS | AID 720533
Hits are given with their value; 0 = inactive; ? = inconclusive; - = no result shown; ! = repeats disagree; [ ] = dose if it differs, or a comment. The list is not random: actives were taken first. Their share in the collection is about 8%. Calls follow the shape of the full dose curve; tested in HEK293 cells.

SMILES	MARV entry inh	Lassa entry
COc1ccc(Nc2nccc(NCCO)n2)cc1	0	0
c1ccc2sc(C3(N4CCCCC4)CCCCC3)cc2c1	11µM	?
CC/C=C\C/C=C\C/C=C\C/C=C\C/C=C\C/C=C\CCC(=O)O	0	0
COC(=O)N[C@@H](C=Cc1ccco1)[C@]1(C(=O)OC)CCCC1=O	0[8.59 µM]	0[8.59 µM]
CN1CC(CNC(=O)OCc2ccccc2)CC2c3cccc4c3c(cn4C)CC21 (configuration not stated)	10µM	?
COC(=O)C1=C(C(=O)OC)[C@@H]2Nc3ccccc3[C@@]23C[C@@H](C(=O)OC)N(C(=O)NC2CCCC2)C3=N1	0[8.59 µM]	0[8.59 µM]
O=C1NC2CCCCN2C12CCN(CCCN1c3ccccc3CCc3ccc(Cl)cc31)CC2 (configuration not stated)	7.1µM	28µM
C=C(C)CO[C@H]1C=C[C@@H](c2ccccc2)O[C@H]1CO	0[8.59 µM]	0[8.59 µM]
O=C(N/N=C\c1ccccc1O)c1ccccc1O	7.1µM	7.9µM
O=C(NC1CCN(Cc2ccccc2)CC1)c1ccc(I)cc1	0	0
COC(=O)CC=C[C@H](C)[C@@H](NC(=O)C(F)(F)F)c1ccccc1Br	0[8.59 µM]	0[8.59 µM]
Cc1cccc(Nc2ncc(-c3ccccc3)o2)c1	0	-
CCC1(C2CCN(Cc3cccc4ccccc34)CC2)NC(=O)N(Cc2ccc3c(c2)OCO3)C1=O (configuration not stated)	?	0
COC(=O)C1=C(C)NC(C)=C(C(=O)O[C@H]2CCN(Cc3ccccc3)C2)[C@H]1c1cccc([N+](=O)[O-])c1	22µM	?
O=S1CCN(Cc2ccc(-c3ccc4ncnc(Nc5ccc(OCc6ccccc6)c(Cl)c5)c4c3)o2)CC1	?	0
COC1=CC2C(=O)C(C1=O)[C@H](c1ccccc1)[C@H]2C (some centres not stated)	0[8.59 µM]	0[8.59 µM]
C[C@H]1[C@@H](C(=O)N2CCCC2)CC(=O)C(=NOCc2ccccc2)C[C@H]1c1ccccc1	0[8.59 µM]	-
CC(C)CC1C(=O)N(Cc2cn(CCC3OCCCO3)nn2)CCS(=O)(=O)N1Cc1ccc(-c2ccc(F)nc2)cc1 (configuration not stated)	?	0
CC[C@@]1(O)C[C@H](O[C@H]2C[C@H](N(C)C)[C@H](O[C@H]3C[C@H](O)[C@H](O[C@H]4CCC(=O)[C@H](C)O4)[C@H](C)O3)[C@H](C)O2)c2c(cc3c(c2O)C(=O)c2c(O)cccc2C3=O)[C@H]1C(=O)OC	?	8.9µM
COc1ccc(CNc2nc(-c3ccccc3CN(C)C)nc3ccccc23)c(OC)c1	7.9µM	?
CCn1c(=O)[nH]c2ccccc21	0	0
COC(=O)[C@H]1[C@@H](c2ccccc2)NC(=O)N(CCc2cc(OC)c(OC)c(OC)c2)[C@@H]1C	0[8.59 µM]	0[8.59 µM]
NC(=NCc1ccccc1)NC(=O)c1nc(Cl)c(N)nc1N	25µM!	?
O=c1[nH]c2ccccc2n1C1CCN(Cc2ccc(-c3[nH]c4cc5ncnc5cc4nc3-c3ccccc3)cc2)CC1	7.1µM	18µM
CC(=O)C1CC[C@H]2C3CC[C@@H]4CC(O)CC[C@@]4(C)C3CC[C@]12C (some centres not stated)	?	0
SMILES	MARV entry inh	Lassa entry
CCC[C@H]1CN(c2ccc(OC)cc2)C(=O)[C@H]1CC(=O)Nc1ccccc1	0	-
CN1CCN(C2=Nc3ccccc3Cc3ccccc32)CC1	?	0
CCCCCCCC/C=C\CCCCCCCC(=O)N[C@H](CO)Cc1ccc(O)cc1	?	14µM
C[C@@H]1CC[C@H]2C(=O)N(Cc3ccc(Cl)cc3)C[C@H](O)CN2[C@@H]1c1ccc(Br)cc1	0[8.59 µM]	0[8.59 µM]
Nc1ccccc1	0	0
c1cc(-c2cnn3cc(-c4ccc(OCCN5CCCCC5)cc4)cnc23)ccn1	13µM	0
CCCCCCCc1cc2ccc(F)cc2c2c(C(=O)OC)c(C(=O)OC)c(C(=O)OC)n12	?	0[8.59 µM]
CCc1cccc(N(C)C(N)=Nc2cccc3ccccc23)c1	28µM	?
CC(=O)OC[C@H]1O[C@H](CC=NO[C@@H](C)c2cn([C@H](CO)Cc3ccccc3)nn2)C=C[C@@H]1OC(C)=O	0[8.59 µM]	-
CCCCCCCCCCCCC(=O)N1CCCC[C@H]1CNC(=O)[C@@H](N)CCCCN	28µM	0
CCCCCC(=O)N1C[C@H](n2cc(COC(=O)c3ccccc3)nn2)[C@@H](O)C[C@H]1c1ccc(OC)cc1	0	0
CO[C@@H]1[C@@H](OC)[C@H](C)[C@@](O)(CC(=O)O)O[C@H]1[C@H](C)[C@H]1O[C@@]2(CC[C@@](C)([C@H]3CC[C@@](C)([C@@H]4O[C@@H]([C@H]5O[C@](C)(O)[C@H](C)C[C@@H]5C)C[C@@H]4OC4C[C@H](OC)[C@@H](OC)[C@H](C)O4)O3)O2)C[C@H](O)[C@H]1C (some centres not stated)	?	1µM
COc1cc2ncnc(Nc3cccc(Cl)c3)c2cc1OC	14µM!	16µM!
c1ccc(CN(CCN(Cc2ccccn2)Cc2ccccn2)Cc2ccccn2)nc1	10µM	10µM
Cc1cccc(C(=O)N2CCC(=O)N([C@H](COCc3ccccc3)Cc3ccccc3)CC2)c1	0	?
CCN(CC)CCCC(C)Nc1cc(/C=C/c2ccccc2Cl)nc2cc(Cl)ccc12 (configuration not stated)	16µM	?
Cc1ccccc1Nc1oc(-c2ccccc2)nc1-c1ccc(C(F)(F)F)cc1	0[8.59 µM]	?
C=C(C)CCCN1C=C(C(=O)OCC)C(c2ccccc2)NC1=O (configuration not stated)	0[8.59 µM]	-
CCCCCCC(=O)O[C@H]1CC[C@H]2[C@@H]3CC[C@H]4CC(=O)C=C(C)[C@]4(C)[C@H]3CC[C@]12C	0	?
COCCOC(=O)C1=C(C)NC(C)=C(C(=O)OC(C)C)[C@H]1c1cccc([N+](=O)[O-])c1	0	0
COc1cc2c(cc1OC)[C@H](C)NCC2	0	0
COC(=O)[C@]1(C)C=C[C@@H](C)[C@H](c2ccccc2Br)N1C(=O)C(F)(F)F	0[8.59 µM]	-
COC(=O)[C@H]1[C@H](CCc2ccccc2)NC(=O)N(Cc2ccccc2)[C@H]1C	0[8.59 µM]	-
CN(C)CCCn1cc(C2=C(c3c[nH]c4ccccc34)C(=O)NC2=O)c2ccccc21	7.1µM	?
C/C=C/c1ccc(OC)cc1	0	0
SMILES	MARV entry inh	Lassa entry
Cc1c(N)nc([C@H](CC(N)=O)NC[C@H](N)C(N)=O)nc1C(=O)N[C@H](C(=O)N[C@H](C)[C@@H](O)[C@H](C)C(=O)N[C@H](C(=O)NCCc1nc(-c2nc(C(=O)NCCCCN=C(N)N)cs2)cs1)[C@@H](C)O)[C@@H](O[C@@H]1O[C@@H](CO)[C@@H](O)[C@H](O)[C@@H]1O[C@H]1O[C@H](CO)[C@@H](O)[C@H](OC(N)=O)[C@@H]1O)c1cnc[nH]1	3.98µM	3.16µM
CSc1ccc(CN2CCOc3ccc(CN4CCCCC4CO)cc3C2)cc1 (configuration not stated)	?	0
CN1CCN(c2cc3c(cc2F)c(=O)c(C(=O)O)cn3-c2ccc(F)cc2)CC1	0	0
CC(C)(C)OC(=O)N[C@@H](Cc1c[nH]c2ccccc12)C(=O)O	0	0
CC[C@H](C(=O)[C@H](C)[C@H](O)[C@H](C)CCc1ccc(C)c(O)c1C(=O)O)[C@H]1O[C@](CC)([C@@H]2CC[C@@](O)(CC)[C@H](C)O2)C[C@H]1C	2.82µM	?
CC(=O)C1=C(C)N(Cc2ccccc2)C(=O)NC1c1ccc(Br)cc1 (configuration not stated)	0[8.59 µM]	?
O=C(OCc1cn([C@@H]2CN(C(=O)c3cccs3)[C@@H](c3ccc(Cl)cc3)C[C@@H]2O)nn1)c1ccccc1	0	0
CC(C)NCC(O)c1ccc(O)c(O)c1 (configuration not stated)	0	0
COc1ccc2c(c1)c(CC(=O)OCC(=O)O)c(C)n2C(=O)c1ccc(Cl)cc1	0	0
CCCCCC(=O)N1C[C@@H](O)[C@H](n2cc(C3CC3)nn2)C[C@H]1c1ccccc1	0	0
CCCCC[C@H](O)C/C=C1/C(=O)C=C[C@@H]1C/C=C\CCCC(=O)O	0	?
CN1CCN(c2ccc(Nc3c4ccccc4nc4ccccc34)cc2)CC1	2µM	?
